SARS PLP yeast – blocks SARS-CoV papain-like protease in a yeast assay. S. cerevisiae expressing SARS-CoV PLpro, growth rescue. Potency, µM (top dose mostly 32.9 µM), usual class: activators. 330,000 tested, 0.19% active; further: nearly all actives have a fitted effect of over 55% in size
Cycloheximide cs – counter-screen hit for Shiga toxin inhibitors, cycloheximide. cell reporter, cycloheximide protein synthesis inhibition counterscreen. max response, %. 300,000 tested, 12% active. AID 2314; in the data active means max response mostly above about 13%, no sharp cut-off; inactive means mostly below about 14%; further: read at 38.3 µM for the half of the compounds with a filed dose
NS1 inh – blocks influenza NS1 protein function; Potency, µM (doses to about 46.1 µM); 270,000 tested, 0.4% active; AID 2326; further: actives are rising curves; nearly all actives have a fitted effect of over 50% in size
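A cell-based growth assay was used: compounds that relieve NS1-induced slow growth of budding yeast raise OD600. Assay medium was yeast nitrogen base with ammonium sulphate and -URA supplement, pH 6.0, with 2% galactose.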
Shiga inhibitor – inhibitors of Shiga toxin in Vero cells | Vero cells, Shiga toxin protein synthesis inhibition reporter | inhibition, % at 38.7 µM | 290,000 tested, 9.2% active | AID 2315; in the data active means inhibition mostly above about 28%, no sharp cut-off; inactive means mostly below about 43%
Numbers stand for hits; . = inactive; ? = inconclusive; / = not tested or not shown; [ ] = dose if it differs, or a comment. Compounds with a hit are over-represented: about 12% of the library has one in this group of screens. Unless noted, the call rests on the fitted dose curve.

SMILES | SARS PLP yeast | Cycloheximide cs | NS1 inh | Shiga inhibitor
COc1cc(OC)cc(C(=O)Nc2nnc(SCC(=O)NCc3ccco3)s2)c1 | . | 34 | . | .
C/C(=N/NC(=O)c1cccnc1)C1=C(O)CC(C)(C)CC1=O | . | . | / | .
Cc1cc(-c2ccccc2)nc(N/N=C/c2ccc([N+](=O)[O-])cc2)n1 | . | . | . | .
O=C(CSCc1ccccc1Br)Nc1ccccc1 | . | 26.6 | . | .
Oc1c(-c2cc(-c3ccco3)[nH]n2)ccc2ccccc12 | . | 48 | . | 149
CN(c1nc(-c2ccc(Br)cc2)cs1)C1CCS(=O)(=O)C1 (centres undefined) | . | 19.3 | / | .
CN(CCOc1ccccc1)C(=O)C1CCC(=O)N(CCc2ccc(Cl)cc2)C1 (centres undefined) | . | 46.5 | . | 87.2
Cc1cc(F)ccc1NCc1ccc([N+](=O)[O-])cc1 | . | 29.8 | / | 71.1
CC(C)N(Cc1ccccc1)S(=O)(=O)c1ccc2c(c1)NC(=O)CO2 | . | . | . | .
Cc1ccc(/C=C/C(=O)Nc2ncc(C)s2)o1 | . | 47 | . | 69
COc1ccc(/C=N/N2CCOCC2)cc1COc1ccc(Cl)cc1 | . | . | . | .
COc1ccccc1/C=C/C=N/NC(=O)c1ccccn1 | . | 23 | / | 56
Cc1ccc(NC(=S)N2CCCC(O)C2)cc1 (centres undefined) | . | 20 | / | 69
O=C(Nc1ccccc1C(F)(F)F)N1CCN(c2ccccn2)CC1 | . | . | / | .
COc1ccc(CC(=O)Nc2ccc(-c3cn4ccccc4n3)cc2)cc1 | . | 25 | . | 112
CCC(C)c1ccc(N(C(=O)c2ccco2)C(C(=O)NC2CCCC2)c2cccnc2)cc1 (centres undefined) | . | 39 | . | 94
O=C(NCc1cccnc1)c1ccc(-c2ccccc2[N+](=O)[O-])o1 | . | . | . | 40
O=C(O)/C=C/c1cn(-c2ccccc2)nc1-c1ccccc1 | . | . | . | .
O=C(O)c1cc(N/N=C/c2cccnc2)ccc1Cl | . | 63 | . | 133
O=C(CSc1nnc(NC(=O)c2ccccc2F)s1)NCc1ccc(F)cc1 | . | 41 | . | 107
NC(=O)C12CCCC(Br)(CCC1)C2 | . | . | . | .
Cc1[nH]n(-c2ccccc2)c(=O)c1N=Nc1ccccc1 | . | 23.3 | . | .
COc1ccc(-c2ccc(SCC(=O)NCC3CCCO3)nn2)cc1OC (centres undefined) | . | 21 | . | .
CC1(C)Cc2nc3sc4c(=O)n(CC(N)=O)cnc4c3cc2CO1 | . | . | . | .
COc1cccc2c1C(=O)O/C2=C/c1ccc2c(c1)OCO2 | . | 43.1 | . | 71.2
SMILES | SARS PLP yeast | Cycloheximide cs | NS1 inh | Shiga inhibitor
Cc1onc(-c2ccccc2Cl)c1C(=O)OCC(=O)N1CCN(c2ccccc2)CC1 | . | / | / | /
O=C(CN1C(=O)S/C(=C\C=C\c2ccccc2)C1=O)N1CCCCC1 | . | . | . | .
c1cnc(SCCCOc2ccc3ccccc3c2)nc1 | . | . | . | .
COc1cccc2cc(C(N)=O)oc12 | . | . | . | .
COc1ccc(-c2nnc(Nc3ccc(CC(N)=O)cc3)c3ccccc23)cc1 | ? | . | . | .
O=C(NC(=O)c1ccccc1)Nc1ccccc1 | . | 41.9 | . | 51.0
Cn1nc(C(F)(F)F)c(C(=O)Nc2cccc(Cl)c2)c1Cl | . | . | . | .
CS(=O)(=O)N(CC(=O)NC1CCCC1)c1ccc2c(c1)OCCO2 | . | . | .[9.22 µM] | .
CC(=O)c1c(C)[nH]c(C(=O)OCCOc2ccccc2)c1C | . | . | / | 46.6
CS(=O)c1ccccc1COC(=O)Nc1ccc(Cl)cc1 (centres undefined) | . | 15.8 | . | .
CC1=[N+](C)c2c(ccc3cccnc23)C1(C)C | . | . | . | .
CN(Cc1cnn(C)c1)Cc1nc(C(c2ccccc2)c2ccccc2)no1 | . | . | . | .
O=C1CC(c2ccccc2Cl)CC(O)=C1C=NCCCO (centres undefined) | . | . | . | /
Cc1ccc(CNC(=O)/C=C/C(=O)O)cc1 | . | . | / | .
COc1ccc(CCN2CC(C(=O)NCC3(O)CCCCC3)CCC2=O)cc1 (centres undefined) | . | . | . | .
Cc1c(C(=O)OCC(C)C)[nH]c2c1C(=O)CC(c1ccco1)C2 (centres undefined) | . | . | . | .
CSc1nc2ccc3nc(NC(=O)c4cccs4)sc3c2s1 | . | 43 | . | 51
O=C(Nc1ccncc1)c1cccc2ccccc12 | . | . | . | .
CCc1noc(C)c1C(=O)Nc1cc(Cl)ccc1N1CCOCC1 | . | / | / | /
Cc1cc(C)c(NC(=O)CC(=O)c2ccccc2)c(Cl)c1 | . | 22.0 | . | 64.7
O=[N+]([O-])c1ccc(NCc2ccccc2)nc1 | . | 55 | . | 56
O=C(NCCCCc1ccccc1)c1cccc(Br)c1 | . | 15 | . | .
O=C(Nc1ccc2oc(-c3ccncc3)nc2c1)c1ccco1 | . | 27.0 | . | .
CCCC(=O)c1c[nH]c(C(=O)NCc2ccco2)c1 | . | . | . | .
COc1c(Br)cc([N+](=O)[O-])c(OC)c1C(=O)NC(=O)Nc1nc(C)cc(C)n1 | . | . | . | .
SMILES | SARS PLP yeast | Cycloheximide cs | NS1 inh | Shiga inhibitor
O=C(CSc1nccc(=O)[nH]1)c1cc2ccccc2o1 | . | 34.2 | . | 47.4
CCN(CC)S(=O)(=O)c1cccc(NC(=O)CSc2nnc(N)s2)c1 | . | . | / | .
O=C(/C=C/c1ccco1)Nc1scc(-c2ccccc2)c1C(=O)O | . | 22 | . | .
O=C(O)c1cc([N+](=O)[O-])cc([N+](=O)[O-])c1N1CCN(c2cccc(C(F)(F)F)c2)CC1 | . | . | . | .
CN(C)C1=NCC(CSC(=N)N)S1 (centres undefined) | . | . | / | .
N#Cc1nc(-c2cccs2)oc1NCc1ccc2c(c1)OCO2 | . | . | . | .
O=C(CNC1CCCC1)Nc1ccc(N2CCCCCC2)cc1 | . | 56 | / | 83
Cc1cccnc1NC(=O)CCCc1c[nH]c2ccccc12 | . | . | . | .
CC1CC(C)CN(C(=O)CCNS(=O)(=O)c2cccs2)C1 (centres undefined) | . | . | . | .
CC(=O)Nc1ccc(S(=O)(=O)Nc2cc(S(=O)(=O)N3CCCCC3)ccc2O)cc1 | . | / | / | /
c1csc(CNc2ccc3c(c2)OCCO3)c1 | . | 110.7 | . | 93.4
CCOc1ccccc1OCCCC(=O)N(CC)CC(=O)Nc1c(F)cccc1F | . | / | / | /
COc1cccc(C(=O)NC(=O)Nc2cc(C)[nH]n2)c1 | . | 39 | . | 84
C[C@@H]1CN(C(=O)c2cc(COc3cccc(C(F)(F)F)c3)on2)C[C@H](C)O1 | . | . | . | .
